Screen size: about 190,000 compounds; about 6,900 (3.6%) were called active. The list comes from a sample in which actives are over-represented; it also holds similar structures and randomly drawn compounds. Values without a mark were called inactive. Cut-off read from the data, not from the text of the source: active = inhibition above about 50%; inactive = the rest.

The assay deals with Huntingtin (Homo sapiens) (UniProt P42858). Nature of the assay: mutant huntingtin-calmodulin interaction inhibitors – biochemical, AlphaScreen, primary screen (AID 1671202).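 Note: 0% = both proteins with DMSO and 100% = one protein alone.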 To be noted: AlphaScreen His-mHTT/GST-CaM binding, luminescence; at 15 µM, active compounds read high.
Huntingtin (Homo sapiens), sequence (P42858 whole entry, looked up, stated change not applied): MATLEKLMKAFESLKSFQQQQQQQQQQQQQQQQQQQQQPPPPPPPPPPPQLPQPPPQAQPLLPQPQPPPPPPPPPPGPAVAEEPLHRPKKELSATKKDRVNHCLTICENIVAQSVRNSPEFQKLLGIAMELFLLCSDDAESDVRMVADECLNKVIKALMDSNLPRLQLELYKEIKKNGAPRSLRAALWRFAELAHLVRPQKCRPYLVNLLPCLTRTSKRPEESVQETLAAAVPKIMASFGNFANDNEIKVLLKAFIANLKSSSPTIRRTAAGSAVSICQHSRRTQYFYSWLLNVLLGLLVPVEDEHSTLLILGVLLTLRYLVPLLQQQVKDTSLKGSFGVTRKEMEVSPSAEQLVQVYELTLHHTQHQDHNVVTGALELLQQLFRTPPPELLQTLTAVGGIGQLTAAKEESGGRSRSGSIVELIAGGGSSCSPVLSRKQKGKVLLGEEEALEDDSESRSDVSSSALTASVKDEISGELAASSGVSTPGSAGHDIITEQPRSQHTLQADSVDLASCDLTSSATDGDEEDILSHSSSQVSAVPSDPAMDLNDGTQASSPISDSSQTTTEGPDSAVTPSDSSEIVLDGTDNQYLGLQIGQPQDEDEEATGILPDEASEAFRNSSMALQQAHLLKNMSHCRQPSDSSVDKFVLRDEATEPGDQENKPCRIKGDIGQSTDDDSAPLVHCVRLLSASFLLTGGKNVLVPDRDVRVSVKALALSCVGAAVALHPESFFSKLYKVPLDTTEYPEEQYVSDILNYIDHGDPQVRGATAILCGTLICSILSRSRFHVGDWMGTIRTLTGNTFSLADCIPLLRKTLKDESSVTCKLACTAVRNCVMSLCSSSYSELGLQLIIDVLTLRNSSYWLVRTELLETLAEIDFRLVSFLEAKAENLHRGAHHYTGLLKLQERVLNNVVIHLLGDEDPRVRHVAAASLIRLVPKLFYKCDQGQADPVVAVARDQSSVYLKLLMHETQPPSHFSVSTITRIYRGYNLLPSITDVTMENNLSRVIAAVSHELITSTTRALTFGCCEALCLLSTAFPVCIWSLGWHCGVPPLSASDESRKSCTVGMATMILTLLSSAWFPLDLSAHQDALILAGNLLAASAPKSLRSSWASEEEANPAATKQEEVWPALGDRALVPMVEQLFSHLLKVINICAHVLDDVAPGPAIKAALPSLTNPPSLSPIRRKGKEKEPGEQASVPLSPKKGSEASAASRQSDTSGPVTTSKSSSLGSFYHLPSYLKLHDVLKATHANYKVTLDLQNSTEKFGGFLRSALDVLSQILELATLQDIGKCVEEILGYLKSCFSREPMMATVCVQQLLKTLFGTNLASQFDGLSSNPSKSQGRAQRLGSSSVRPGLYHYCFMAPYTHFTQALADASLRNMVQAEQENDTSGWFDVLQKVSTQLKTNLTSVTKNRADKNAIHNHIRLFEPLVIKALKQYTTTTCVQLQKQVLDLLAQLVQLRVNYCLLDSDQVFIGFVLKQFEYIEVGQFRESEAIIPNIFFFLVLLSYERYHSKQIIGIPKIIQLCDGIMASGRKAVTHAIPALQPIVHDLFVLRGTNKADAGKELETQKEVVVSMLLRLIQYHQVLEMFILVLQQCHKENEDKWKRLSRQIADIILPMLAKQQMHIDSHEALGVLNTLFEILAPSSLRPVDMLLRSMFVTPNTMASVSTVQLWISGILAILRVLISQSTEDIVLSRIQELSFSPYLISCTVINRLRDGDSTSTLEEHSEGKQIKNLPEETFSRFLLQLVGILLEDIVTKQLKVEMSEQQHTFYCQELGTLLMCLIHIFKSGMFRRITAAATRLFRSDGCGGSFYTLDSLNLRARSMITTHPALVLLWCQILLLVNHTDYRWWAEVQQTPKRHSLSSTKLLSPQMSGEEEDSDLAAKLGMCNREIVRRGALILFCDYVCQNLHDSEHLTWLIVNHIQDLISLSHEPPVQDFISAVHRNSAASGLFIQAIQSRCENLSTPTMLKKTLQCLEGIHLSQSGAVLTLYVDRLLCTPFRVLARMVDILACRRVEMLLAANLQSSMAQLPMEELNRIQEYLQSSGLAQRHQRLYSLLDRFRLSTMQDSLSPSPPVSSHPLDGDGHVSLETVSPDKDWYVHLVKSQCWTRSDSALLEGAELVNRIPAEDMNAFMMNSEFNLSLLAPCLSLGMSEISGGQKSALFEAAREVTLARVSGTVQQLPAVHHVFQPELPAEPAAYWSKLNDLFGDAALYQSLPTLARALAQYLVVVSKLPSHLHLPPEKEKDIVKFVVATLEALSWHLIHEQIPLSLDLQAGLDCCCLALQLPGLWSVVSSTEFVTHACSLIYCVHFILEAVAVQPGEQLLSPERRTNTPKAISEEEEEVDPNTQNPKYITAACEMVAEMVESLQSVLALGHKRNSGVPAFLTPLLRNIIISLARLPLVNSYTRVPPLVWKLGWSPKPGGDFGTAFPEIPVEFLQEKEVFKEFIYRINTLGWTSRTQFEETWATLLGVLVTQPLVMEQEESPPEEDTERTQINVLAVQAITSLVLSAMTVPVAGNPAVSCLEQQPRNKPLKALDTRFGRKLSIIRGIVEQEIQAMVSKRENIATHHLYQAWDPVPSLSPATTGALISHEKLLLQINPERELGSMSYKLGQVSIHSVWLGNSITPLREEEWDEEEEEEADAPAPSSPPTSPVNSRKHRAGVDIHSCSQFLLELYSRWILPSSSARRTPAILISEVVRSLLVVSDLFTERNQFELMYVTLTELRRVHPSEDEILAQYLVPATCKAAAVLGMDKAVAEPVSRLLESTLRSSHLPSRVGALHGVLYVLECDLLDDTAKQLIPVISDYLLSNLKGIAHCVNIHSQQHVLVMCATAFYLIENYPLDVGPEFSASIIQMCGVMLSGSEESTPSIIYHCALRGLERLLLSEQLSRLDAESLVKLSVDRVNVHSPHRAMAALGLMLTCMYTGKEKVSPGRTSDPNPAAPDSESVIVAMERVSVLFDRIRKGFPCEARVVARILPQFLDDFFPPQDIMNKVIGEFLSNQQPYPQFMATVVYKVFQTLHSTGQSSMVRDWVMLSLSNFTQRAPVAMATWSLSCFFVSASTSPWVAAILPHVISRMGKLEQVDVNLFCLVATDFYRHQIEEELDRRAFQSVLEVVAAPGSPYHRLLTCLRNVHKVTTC
With `CCOc1ccccc1CN1CCC(C(=O)N2CCN(Cc3ccccc3)CC2)CC1`, the inhibition was 2.9%.

Take `COc1ccc(/C=C2\N=C(c3ccc(Cl)c([N+](=O)[O-])c3)OC2=O)cc1OC`: the inhibition is 7%.

Regarding `O=C1C2C3C=CC(C3)C2C(=O)N1c1ccc(Nc2ccc3c(c2)CCC3)c([N+](=O)[O-])c1` (centres undefined), the inhibition is 74% (active).

Turning to `O=C(Nc1ccc(Cl)cc1)c1ccc2nc3ccccc3nc2c1`, the inhibition was 13.5%.

Regarding `COc1ccc(N2CC(C(=O)Nc3ccc(C(C)C)cc3)CC2=O)cc1` (centres undefined), the inhibition is 0.1%.

On to `COc1ccc2nc3sc(C(=O)NCc4ccco4)cc3cc2c1`, for which the inhibition was 61% (active).

In the case of `CCCNC(=O)C1CCN(c2nc3ccsc3c(=O)n2Cc2ccccc2)CC1`, the inhibition is -1.4%.

Regarding `O=C(Cc1cccnc1)N1CCCC(c2nc(-c3ccccc3)n[nH]2)C1` (centres undefined), the inhibition was -0.1%.

Regarding `COc1cc(NC(=O)c2noc3c2CCCC3)cc(OC)c1OC`, the inhibition is 1.68%.

As for `CCCNc1cc(N2CCC(CCC(=O)NCc3ccccn3)CC2)ncn1`, the inhibition is 1.6%.

Consider `CCOC(=O)C1CCN(C(=O)CCN2C(=O)c3ccccc3S2(=O)=O)CC1`, for which the inhibition was -1.8%.

As to `Oc1ccc(N=Nc2nccs2)c(O)c1`, the inhibition was 99.9% (active).

Turning to `COc1ccc2cc(-c3nnc(NC4CCCCC4)s3)c(=O)oc2c1`, the inhibition was -11%.

With `CC1=NN2C(C1)c1ccccc1OC2c1ccc(Cl)cc1` (centres undefined), the inhibition is -1%.

For `COc1ccc(Cl)cc1C(=O)N1CCN(c2cccc(Cl)c2)CC1`, the inhibition was -0.4%.

On to `N#CC1=C(N)N2CCN3C(N)=C(C#N)C1(c1ccccc1)C23c1ccccc1` (centres undefined), for which the inhibition is 21%.

`O=C(CCS(=O)(=O)Cc1ccccc1F)NCCCN1CCCCC1`: the inhibition was 1%.

As for `CCOc1ccc(C2C3=C(CC(C)(C)CC3=O)Nc3ncnn32)cc1` (centres undefined), the inhibition was -2.23%.

As for `Cc1nc2c(c(NCC3CCCO3)n1)CCC2` (centres undefined), the inhibition was -7.6%.

For the molecule `Cc1cc(C(=O)N2CC(C(=O)N3CCN(c4ccc(Cl)c(Cl)c4)CC3)C2)no1`, the inhibition is 66.7% (active).

With `Cc1ccn2c(-c3csc(Nc4ccc(C(=O)O)cc4)n3)c(C)nc2c1`, the inhibition was -2%.

Regarding `CC(=O)N1c2c(cc(Br)cc2S(=O)(=O)Nc2cccc([N+](=O)[O-])c2)CC1C` (centres undefined), the inhibition was 6%.

In the case of `O=C1/C(=C/c2cccs2)CC2CC1C/C(=C\c1cccs1)C2=O`, the inhibition is 31%.

With `COc1ccc(CC(=O)Nc2c3c(nc4c2CCC4)CCCC3)cc1OC`, the inhibition is 2%.

As to `COc1ccc(CCCN)cc1OC`, the inhibition was -2.8%.

As to `COc1ccc(-c2cc3nc4c(c(=O)n3[nH]2)CN(C(=O)c2ccccc2Cl)CC4)cc1`, the inhibition is 62.5% (active).

As to `COc1ccc(C2C(=C(O)c3ccc(C)cc3)C(=O)C(=O)N2c2ccccn2)cc1` (centres undefined), the inhibition is 2.6%.

Turning to `Cc1cccc(CNC(=O)CN2C(=O)C3CCCN3C(=O)c3cccc(C)c32)c1` (centres undefined), the inhibition is -6.69%.

With `Cc1nc(-c2ccc(C(=O)Nc3ccc(C)c(F)c3)cc2)cs1`, the inhibition is -6%.

As for `COc1cccc(NC(=O)C2(c3ccccc3)CCOCC2)c1`, the inhibition is 1.7%.

As for `COc1ccc(-c2cn3ccn(-c4ccc(F)c(Cl)c4)c(=O)c3n2)cc1OC`, the inhibition was -2.4%.

Regarding `COc1ccc(N2CC(c3nnc(NC(=O)Cc4ccc(C)cc4)o3)CC2=O)cc1` (centres undefined), the inhibition was 2.93%.

`COc1ccc(C2CC(=O)C3=C(C2)Nc2ncnn2C3c2cccc(OC)c2OC)cc1` (centres undefined): the inhibition is 10.8%.

Regarding `COC(=O)C1CN(CCc2ccccc2)CCS(=O)(=O)N1Cc1ccc(F)cc1` (centres undefined), the inhibition is 50.6% (active).

Take `COc1ccc(S(=O)(=O)NCCC2CCN(C(=O)c3ccccc3)CC2)cc1OC`: the inhibition was 30.3%.

Take `CS(=O)(=O)N1CCc2cc(NC(=O)Nc3ccccc3)ccc21`: the inhibition is 12.4%.

As to `O=C(NCCN1CCOCC1)Nc1ccccc1F`, the inhibition was -6.5%.

Regarding `CN(C)CCNC(=O)c1cc2n(n1)CCCN(Cc1cccc(F)c1)C2=O`, the inhibition was -3.78%.

Take `CCNc1nccc(N2CCC(CC(=O)NCc3cccc(Cl)c3)CC2)n1`: the inhibition is 7.56%.

Regarding `CCc1ccc(CNC(=O)c2c(C)sc3c(=O)n(C4CCCC4)cnc23)cc1`, the inhibition is -6.7%.

`COc1cc(OC)c2ccc(=O)oc2c1C(CCN1CCN(c2ccccc2)CC1)c1ccc2c(c1)OCO2` (centres undefined): the inhibition was 73.2% (active).

Turning to `CNC(=O)c1c(NC(=O)c2ccc(Br)s2)sc(C)c1C`, the inhibition was -10.4%.

Regarding `COc1ccc(NS(=O)(=O)c2ccc(N3C(=O)CCC3=O)cc2)c(OC)c1`, the inhibition was -10.9%.

Regarding `CC(=O)Nc1ccc(S(=O)(=O)N2CCN(c3ccc(-c4ccccn4)nn3)CC2)cc1`, the inhibition is 74.1% (active).

As for `CCOC(=O)c1sc(NC(=O)CN2C(=O)c3ccccc3C2=O)c(SC#N)c1C`, the inhibition is 0.3%.

Turning to `CC1CC(=O)N(c2ccc(NC3CCCC(C)C3C)c([N+](=O)[O-])c2)C1=O` (centres undefined), the inhibition was 51% (active).

For `CC(=O)N(C)CC(=O)N1N=C(c2cccs2)CC1c1ccccc1Cl` (centres undefined), the inhibition is 1.2%.

For `O=C(NCCc1ccc(Cl)cc1)c1cnn2c3c(cnc12)CCCC3`, the inhibition is -0.73%.

`O=C(NCCc1ccccn1)C1CCN(c2nccn3nc(-c4ccc(F)cc4)cc23)CC1`: the inhibition was 15%.

For the molecule `CCOc1cc(/C=C2\C(=O)NN(c3ccccc3)C2=O)cc(Cl)c1OCC`, the inhibition is 61% (active).

With `O=C(Nc1ccccc1F)C1CC(=O)N(CCc2c[nH]c3ccc(F)cc23)C1` (centres undefined), the inhibition was 9.18%.

As to `CCOC(=O)c1ccc(OCC2c3cc(OC)c(OC)cc3CCN2C(=O)c2ccccc2OC)cc1` (centres undefined), the inhibition was 34.4%.

`O=C(NCc1ccco1)c1cc2nc(-c3ccc(Cl)cc3)cc(C(F)(F)F)n2n1`: the inhibition is -2%.

For `COc1nccnc1N1CCC(N(C)C(=O)c2ccoc2)C1` (centres undefined), the inhibition is 1.67%.

`COc1ccc(C2=NN3COc4ccc(Br)cc4C3C2)cc1` (centres undefined): the inhibition was 34%.

`Cc1cc(Cl)ccc1NC(=O)C(C)N(c1ccccc1)S(C)(=O)=O` (centres undefined): the inhibition was -1.9%.

In the case of `Cc1ccc(N2CC(C(=O)Nc3cc(C(F)(F)F)ccc3Cl)CC2=O)cc1C` (centres undefined), the inhibition is -1%.

Take `CCOc1cc(C=C2C(=O)OC(C)(c3ccccc3)OC2=O)ccc1O` (centres undefined): the inhibition was 7%.

As to `c1ccc(CN=C2Nc3ccccc3NC23CCCNC3)cc1` (centres undefined), the inhibition was 25.7%.

In the case of `Cc1ccc2occ(C3Nc4cc(C)c(C)cc4NC4=C3C(=O)CC(C)(C)C4)c(=O)c2c1` (centres undefined), the inhibition is 19%.

`COc1cccc(C=C2Oc3cc(OCC(=O)NN)ccc3C2=O)c1OC`: the inhibition was 4.1%.

As for `CCN(CC)C(=O)C1CCN(c2nc3ccc(-c4ccc(OC)cc4)nc3s2)CC1`, the inhibition is 66.8% (active).

Consider `CCOC(CNC(=O)c1ccc2c(c1)nc(C)n2-c1cc(Cl)ccc1OC)OCC`, for which the inhibition was 52% (active).

As for `Cn1cccc1CN(C(=O)Nc1ccccc1Cl)C1CC1`, the inhibition is 22%.

Take `O=C(c1ccc(F)c(F)c1)N1CCc2[nH]cnc2C1c1ccccc1` (centres undefined): the inhibition is 17.4%.

For `COc1ccc(NC(=O)C2CC(=O)N(c3ccc4oc(C)nc4c3)C2)cc1` (centres undefined), the inhibition was 2.03%.

Take `Cn1nc(COc2ccc(F)cc2)c2c1CCN(C(=O)Nc1ccc(F)cc1F)C2`: the inhibition was -2.73%.

Take `Cc1ccnc(NC(=O)c2c(O)c3cccc4c3n(c2=O)CCC4)c1`: the inhibition is 4%.

Turning to `O=C(Nc1ccc(N2CCOCC2)cc1)c1cccc(Br)c1`, the inhibition was -1.7%.

For the molecule `O=C(c1ccc(C(F)(F)F)cc1)N1CCN(c2nc(CN3CCCC3)cs2)CC1`, the inhibition is 1.28%.

In the case of `COc1ccc(C2CC(O)(c3ccccc3)Oc3cc(C)cc(C)c32)cc1` (centres undefined), the inhibition is 77.7% (active).

As for `O=C(NC1CC2CC1CN2C(=O)c1ccc(C(F)(F)F)cc1)c1cccnc1` (centres undefined), the inhibition was 6.1%.

For the molecule `Cn1nc(COc2ccccc2)c2c1CCN(C(=O)Nc1ccc(F)cc1F)C2`, the inhibition was 22.3%.

As for `COCCNC(=O)NCCn1ccnc1C`, the inhibition was -11.5%.

Regarding `O=C(NCc1ccccn1)C1CC(=O)N(CCc2c[nH]c3ccc(F)cc23)C1` (centres undefined), the inhibition was 46.9%.

Turning to `Cc1cccc(-c2cc(C3CCN(S(=O)(=O)c4ccc(C#N)cc4)CC3)[nH]n2)c1`, the inhibition is 9.71%.

As for `CC(SCc1ccccc1)C(=O)Nc1ccc(Cl)cc1` (centres undefined), the inhibition was -33.9%.

Turning to `CCOC(=O)C(C)Oc1ccc2c(c1)OC(=Cc1ccc(OC)cc1)C2=O` (centres undefined), the inhibition was -21.4%.

For `CCOc1ccccc1C(=O)NCc1ccc2c(c1)cc(C)n2C`, the inhibition is 38.2%.

Regarding `CCOc1ccc2nc(NC(=O)c3ccc(OC)cc3)sc2c1`, the inhibition is -5%.

Turning to `CCN(CC)C(=O)CC(c1ccc2c(c1)OCO2)c1c(OC)cc(OC)c2c(-c3ccccc3)cc(=O)oc12` (centres undefined), the inhibition was 74.9% (active).

Consider `COc1cc(NCCCCN2C(=O)c3ccccc3C2=O)c2nccc(C)c2c1`, for which the inhibition is 4%.

For the molecule `CC1CCN(c2ccc([N+](=O)[O-])c(SCCO)c2)CC1`, the inhibition is 24%.

With `O=C1c2ccccc2C(=O)c2c(NC3CCCCC3)cccc21`, the inhibition was 73% (active).

With `O=C(Cc1nc(-c2ccccn2)n[nH]1)NC1CCCCCC1`, the inhibition was 98% (active).

For the molecule `CC(CC(=O)N1CCN(c2nc3ccccc3n(C)c2=O)CC1)c1ccccc1` (centres undefined), the inhibition was 3.2%.

On to `COc1cccc(C=C2Oc3c(ccc(O)c3CN3CCN(C)CC3)C2=O)c1`, for which the inhibition is 18.1%.

`CN(C)c1ccc(/C=C/CN2CCN(c3ccccc3F)CC2)cc1`: the inhibition was 72.5% (active).

Regarding `Cc1ccc(C)c(N2CCN(C(=O)c3cc4ccncc4n3C)CC2)c1`, the inhibition was 48.1%.

Regarding `O[C@H]1CN(Cc2cccs2)[C@@H](c2ccc(Cl)cc2)C[C@@H]1n1cc(C2CC2)nn1`, the inhibition was 98.3% (active).

In the case of `COc1ccccc1CCC(=O)N1CCCn2nc(-c3cccc(C)c3)cc2C1`, the inhibition is 68.3% (active).

Regarding `COc1ccc(Br)cc1C(=O)Nc1cc2cccc([N+](=O)[O-])c2oc1=O`, the inhibition is -7%.

As to `COCCNC(=O)C1Cc2ccccc2N2CCN(c3ccccc3)CC12` (centres undefined), the inhibition was 11.4%.

Consider `Brc1ccc(CNC23CN4CN(CN(C4)C2)C3)cc1`, for which the inhibition was 2%.
